Source: PubChem BioAssay
HTT-AS act – activators of huntingtin-antisense promoter activity; HEK293 HTT-AS promoter firefly luciferase reporter, 24 h; response scale: percent change from vehicle, -100% = no light; Potency, µM (highest dose often 57.5 µM), for the others: at the top dose activity change, positive = activation, hits mostly activators; 48,000 compounds, 0.24% hits; also: potency is read from the fitted curve at half-maximal effect; nearly all actives have a fitted effect of over 55% in size
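Firefly luciferase readout (Dual-Glo, 10 min RT) after 24 h, 37 °C compound exposure (final up to 57.5 uM) of HEK293 reporter cells cultured 24 h beforehand; PTC124 at 50 uM final as control inhibitor; activity scaled vehicle 0%, zero RLU -100%.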
HTT prom inh – HTT promoter inhibition; HEK293 HTT promoter firefly luciferase reporter, 24 h; Potency, µM (top dose mostly 57.5 µM), without a hit: at the top dose activity change, negative = inhibition, most hits filed as inhibitors; 48,000 compounds, 0.93% hits; also: potency is read from the fitted curve at half-maximal effect; nearly all actives have a fitted effect of over 50% in size
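HEK293 Fluc reporter, 2,500 cells/well, 24 h pre-culture; cpds up to 57.5 uM final, 24 h 37 degrees C; Dual-Glo, 10 min RT; normalized vehicle = 0%, zero RLU = -100%.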
DRV1 agonist – agonists of human resolvin D1 receptor DRV1 (GPR32); CHO-K1 GPR32 beta-arrestin PathHunter luminescence, 90 min; zero percent set by DMSO-only wells; activation, % at 76.9 µM; 48,000 compounds, 2.5% hits;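 active = activation of at least 60% and not above a set upper limit, about 1 call in 100 departs from these limits; inconclusive = activation of 40% to 60%, or above that upper limit; inactive = activation under 40%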; also: 0% is about no effect
Target sequence (O75388 whole entry, looked up): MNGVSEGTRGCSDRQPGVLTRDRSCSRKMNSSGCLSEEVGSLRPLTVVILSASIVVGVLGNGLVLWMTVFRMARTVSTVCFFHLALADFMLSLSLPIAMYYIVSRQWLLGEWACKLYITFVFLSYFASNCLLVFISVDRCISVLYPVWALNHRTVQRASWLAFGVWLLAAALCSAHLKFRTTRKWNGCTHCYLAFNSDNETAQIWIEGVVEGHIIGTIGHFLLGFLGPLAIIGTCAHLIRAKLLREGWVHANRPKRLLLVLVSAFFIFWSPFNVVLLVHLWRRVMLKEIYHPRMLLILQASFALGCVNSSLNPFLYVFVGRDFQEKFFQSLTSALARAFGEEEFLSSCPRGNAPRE
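Agonism was scored as beta-arrestin recruitment to ProLink-fused GPR32 in stably transfected CHO-K1 cells, giving a chemiluminescent beta-Gal signal; compounds were incubated 90 min at 37 °C.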
Starred values were filed as active, the others as inactive; [ ] = another dose, or the depositor's remark. An excerpt weighted towards active compounds, which were near 3.7% of everything screened. Unless noted, calls follow the shape of the dose curve; as a rule, active = well fitted curve in the direction sought with a large enough effect; inconclusive = small, poorly fitted or top-dose-only effect, or another doubt; inactive = no such curve, though single readings can be large; an effect the other way counts as inactive or inconclusive.

`Cc1ccc(Cn2c(CO)cnc2SCc2cccc(F)c2)cc1` gave HTT-AS act 7.2%, HTT prom inh 9.4% and DRV1 agonist 22.4.
`CCN(c1cccc(C)c1)S(=O)(=O)c1nnc(NC(=O)c2cccs2)s1` gave HTT-AS act -28.3%, HTT prom inh -18.2% and DRV1 agonist 61.8*.
Screening O=c1c2ccccc2n2c(-c3ccc(Cl)cc3)nnc2n1CCc1ccccc1 returned HTT-AS act -1.0%, HTT prom inh -8.6% and DRV1 agonist 8.4.
For COC(=O)c1ccc(NC(=O)c2cc3cc(C)ccc3n2C)cc1 the results were HTT-AS act -17.8%, HTT prom inh -51.6% and DRV1 agonist -5.4.
`CCOC(=O)c1c(NC(=O)/C=C/c2ccc(Cl)cc2)sc2c1CCC(C)C2` (stereo unspecified) gave HTT-AS act -14.5%, HTT prom inh -6.1% and DRV1 agonist 79.4*.
Screening Cc1ccc(C2=Nc3ccc(Cl)cc3OC2)cc1 returned HTT-AS act 21.3% and HTT prom inh 17.8%.
COCCCn1c(-c2ccc(S(=O)(=O)N3CCOCC3)cc2)csc1=Nc1ccccc1 was read as HTT-AS act -68.5%, HTT prom inh inconclusive and DRV1 agonist -49.9.
For CCOc1ccc(S(=O)(=O)NCCc2c(C)[nH]c3c(Cl)cccc23)cc1C the results were HTT-AS act -17.1%, HTT prom inh -18.7% and DRV1 agonist 24.8.
For COCCCNC(=O)c1sc2nc(C)c(C(=O)Nc3ccc(Cl)cc3)c(-c3ccc(Br)cc3)c2c1N the results were HTT-AS act -3.5%, HTT prom inh -27.8% and DRV1 agonist 64.1*.
Cn1cc(-c2cc3n(n2)CCC(=O)N3CCCC(=O)Nc2ccccc2Cl)c2ccccc21 was read as HTT-AS act -10.4%, HTT prom inh -0.1% and DRV1 agonist 60.3*.
Screening COc1ccc(-c2noc(N3CCC(C(=O)N4CCN(c5ccccc5F)CC4)CC3)n2)cc1 returned HTT-AS act -47.7%, HTT prom inh inconclusive and DRV1 agonist -23.6.
`CCOc1ccc(NC(=O)Cn2c(=O)oc3cc(S(=O)(=O)N4CCCCCC4)ccc32)cc1` gave HTT-AS act -23.5%, HTT prom inh inconclusive and DRV1 agonist inconclusive.
Screening CCc1ccc(NC(=O)c2ccc(F)c(S(=O)(=O)N3CCc4ccccc4C3)c2)cc1 returned HTT-AS act -19.7%, HTT prom inh 25.1µM* and DRV1 agonist -9.5.
COc1ccc(C)c2sc(N3CCN(C(=O)c4cccc(F)c4)CC3)nc12 was read as HTT-AS act -8.9%, HTT prom inh -10.4% and DRV1 agonist -0.5.
`CC(=O)c1ccc(NS(=O)(=O)c2cccc(S(=O)(=O)c3ccc(Cl)cc3)c2)cc1` gave HTT-AS act -33.1%, HTT prom inh inconclusive and DRV1 agonist 61.4*.
For CCN(CC)CCn1c(-c2ccccc2)csc1=Nc1ccccc1 the results were HTT-AS act 16.0%, HTT prom inh -5.0%[11.5 µM] and DRV1 agonist 84.7*.
COc1cccc(NS(=O)(=O)c2ccc3[nH]c4c(c3c2)CCCCCC4)c1 was read as HTT-AS act -19.9%, HTT prom inh inconclusive and DRV1 agonist 3.1.
Screening C[C@H](NC(=O)c1sccc1OCc1ccc(Cl)cc1)c1ccccc1 returned HTT-AS act -45.7% and HTT prom inh inconclusive.
Cc1ccc(C)c(Cn2c3ccccc3c3cnn(CC(=O)NC4CCC(C)CC4)c(=O)c32)c1 (stereo unspecified) was read as HTT-AS act 16.9%, HTT prom inh 0.0% and DRV1 agonist -2.8.
Screening CCn1c(CN2CCCCC2)nc2cc(NC(=O)c3ccccc3[N+](=O)[O-])ccc21 returned HTT-AS act -16.2%, HTT prom inh -22.8% and DRV1 agonist -4.2.
For COc1cc(C)c(C=CC(C)=CC=CC(C)=CC(=O)O)c(C)c1C the results were HTT-AS act -0.1% and HTT prom inh 14.9%.
`O=C(Cn1c(=O)oc2cc(S(=O)(=O)N3CCCCCC3)ccc21)Nc1ccc(F)cc1F` gave HTT-AS act -34.6%, HTT prom inh inconclusive and DRV1 agonist inconclusive.
Screening Cc1ccccc1OCC(=O)Nc1ccccc1C(=O)OCc1cc(=O)n2c(C)csc2n1 returned HTT-AS act -46.5%, HTT prom inh 2.24µM* and DRV1 agonist 10.6.
CN(C(=O)CSc1nc2ccc(NC(=O)c3ccco3)cc2s1)c1ccccc1 was read as HTT-AS act -32.8%, HTT prom inh inconclusive and DRV1 agonist inconclusive.
For CN(C)C(=O)C(CCN1CCC(O)(c2ccc(Cl)cc2)CC1)(c1ccccc1)c1ccccc1 the results were HTT-AS act -30.4%, HTT prom inh -26.1% and DRV1 agonist -19.2.
For CCCN1C(=O)C2(c3ccccc31)c1c(oc3ccc(C)cc3c1=O)C(=O)N2CCOC (stereo unspecified) the results were HTT-AS act -10.4%, HTT prom inh -19.8% and DRV1 agonist 4.0.
`CC(=O)N1CCCc2cc(S(=O)(=O)N3CCC(C(=O)Nc4ccc(C)cc4Cl)CC3)ccc21` gave HTT-AS act -30.5%, HTT prom inh inconclusive and DRV1 agonist -2.7.
For Cc1ccc(Cn2c(CO)cnc2SCC(=O)Nc2cccc(F)c2)cc1 the results were HTT-AS act -18.0%, HTT prom inh -23.5% and DRV1 agonist 29.0.
Screening COc1ccc(/C=C(\C#N)c2nc3ccccc3n2C)c(OC)c1 returned HTT-AS act 3.55µM*, HTT prom inh 65.8% and DRV1 agonist -1.5.
Screening COC(=O)c1c(C)oc2ccc(N(C(=O)c3ccncc3)S(=O)(=O)c3cc(C)ccc3C)cc12 returned HTT-AS act -38.6%, HTT prom inh 28.2µM* and DRV1 agonist 20.1.
`Cc1ccccc1NC(=O)CN1C(=O)CCn2nc(-c3cccn3C)cc21` gave HTT-AS act -7.7%, HTT prom inh 11.8% and DRV1 agonist -17.3.
COc1ccc(OCC(O)Cn2c(=N)n(CCN3CCCCC3)c3ccccc32)cc1 (stereo unspecified) was read as HTT-AS act -12.3%, HTT prom inh -15.9% and DRV1 agonist 4.5.
Cc1cc(C)cc(NC(=O)Cn2c(=O)oc3cc(S(=O)(=O)N4CCCC4)ccc32)c1 was read as HTT-AS act -33.2%, HTT prom inh inconclusive and DRV1 agonist -30.0.
Screening COc1ccc(Cn2c(C(=O)O)c(CNCCc3cc(OC)ccc3OC)c3ccc(C)cc32)cc1 returned HTT-AS act -44.1%, HTT prom inh inconclusive and DRV1 agonist 106.0*.
`CCOc1ccc(CNS(=O)(=O)c2ccc(-c3coc(C)n3)cc2)cc1OC` gave HTT-AS act -37.3%, HTT prom inh 25.1µM* and DRV1 agonist 38.7.
For Cc1ccc(NS(=O)(=O)c2cn(C)c(C)n2)c(Br)c1 the results were HTT-AS act -10.9%, HTT prom inh -2.0% and DRV1 agonist 34.7.
O=C(COc1ccccc1Cl)N(Cc1cccc(F)c1)C1CCS(=O)(=O)C1 (stereo unspecified) was read as HTT-AS act -12.2%, HTT prom inh -8.8% and DRV1 agonist -18.3.
For CCC(C)NC(=O)C1CCN(C(=O)c2cc3sccc3n2Cc2ccc(Cl)cc2)CC1 (stereo unspecified) the results were HTT-AS act -53.9%, HTT prom inh 8.91µM* and DRV1 agonist 7.1.
